Where a chain is given by its changes, count along the chain named. The full ranking holds about 16,000 sequences; the median of “ka relative to ugcaugu” is about 0.0091, and the highest 2% start at about 0.032. This excerpt belongs to a sample that is enriched for the highest values.

T1: RBFOX1 RRM (Homo sapiens, UniProt Q9NWB1 109-208)
T1 sequence: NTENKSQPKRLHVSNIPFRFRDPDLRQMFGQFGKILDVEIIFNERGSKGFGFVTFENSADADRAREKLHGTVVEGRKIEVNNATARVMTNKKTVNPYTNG

B1: GCGUCCG (DNA:RNA)
RNA: GGGAGACCGGAAUUCAGAUUGUCCGCGUCCGUUAAAUCCCGUCGUAGCCACCA
DNA 1: CAATCTGAATTCCGGTCTCCC
DNA 2: TGGTGGCTACGACGGGATT
B2: GCACGCU (DNA:RNA)
RNA: B1 RNA with G27A, U28C, C29G, G31U
DNA 1: CAATCTGAATTCCGGTCTCCC
DNA 2: TGGTGGCTACGACGGGATT
B3: GCACCCG (DNA:RNA)
RNA: B1 RNA with G27A, U28C
DNA 1: CAATCTGAATTCCGGTCTCCC
DNA 2: TGGTGGCTACGACGGGATT
B4: CUGCAGA (DNA:RNA)
RNA: B1 RNA with G25C, C26U, U28C, C29A, C30G, G31A
DNA 1: CAATCTGAATTCCGGTCTCCC
DNA 2: TGGTGGCTACGACGGGATT
B5: AUUUAGA (DNA:RNA)
RNA: B1 RNA with G25A, C26U, G27U, C29A, C30G, G31A
DNA 1: CAATCTGAATTCCGGTCTCCC
DNA 2: TGGTGGCTACGACGGGATT
B6: GAACGUU (DNA:RNA)
RNA: B1 RNA with C26A, G27A, U28C, C29G, C30U, G31U
DNA 1: CAATCTGAATTCCGGTCTCCC
DNA 2: TGGTGGCTACGACGGGATT
B7: CGGCGCA (DNA:RNA)
RNA: B1 RNA with G25C, C26G, U28C, C29G, G31A
DNA 1: CAATCTGAATTCCGGTCTCCC
DNA 2: TGGTGGCTACGACGGGATT
B8: CCGCUCA (DNA:RNA)
RNA: B1 RNA with G25C, U28C, C29U, G31A
DNA 1: CAATCTGAATTCCGGTCTCCC
DNA 2: TGGTGGCTACGACGGGATT
B9: UUAGAAU (DNA:RNA)
RNA: GGGAGACCGGAAUUCAGAUUGUCCUUAGAAUUUAAAUCCCGUCGUAGCCACCA
DNA 1: CAATCTGAATTCCGGTCTCCC
DNA 2: TGGTGGCTACGACGGGATT
B10: GUAUACC (DNA:RNA)
RNA: B1 RNA with C26U, G27A, C29A, G31C
DNA 1: CAATCTGAATTCCGGTCTCCC
DNA 2: TGGTGGCTACGACGGGATT
B11: CCCUGGC (DNA:RNA)
RNA: B1 RNA with G25C, G27C, C29G, C30G, G31C
DNA 1: CAATCTGAATTCCGGTCTCCC
DNA 2: TGGTGGCTACGACGGGATT
B12: CGGCUGU (DNA:RNA)
RNA: B1 RNA with G25C, C26G, U28C, C29U, C30G, G31U
DNA 1: CAATCTGAATTCCGGTCTCCC
DNA 2: TGGTGGCTACGACGGGATT
B13: UUGGCUC (DNA:RNA)
RNA: B9 RNA with A27G, A29C, A30U, U31C
DNA 1: CAATCTGAATTCCGGTCTCCC
DNA 2: TGGTGGCTACGACGGGATT
B14: CUGUGGC (DNA:RNA)
RNA: B1 RNA with G25C, C26U, C29G, C30G, G31C
DNA 1: CAATCTGAATTCCGGTCTCCC
DNA 2: TGGTGGCTACGACGGGATT
B15: CUGGCUC (DNA:RNA)
RNA: B1 RNA with G25C, C26U, U28G, C30U, G31C
DNA 1: CAATCTGAATTCCGGTCTCCC
DNA 2: TGGTGGCTACGACGGGATT
B16: UUGGCUG (DNA:RNA)
RNA: B1 RNA with G25U, C26U, U28G, C30U
DNA 1: CAATCTGAATTCCGGTCTCCC
DNA 2: TGGTGGCTACGACGGGATT
B17: UGGGCUC (DNA:RNA)
RNA: B1 RNA with G25U, C26G, U28G, C30U, G31C
DNA 1: CAATCTGAATTCCGGTCTCCC
DNA 2: TGGTGGCTACGACGGGATT
B18: UGGCUCU (DNA:RNA)
RNA: B1 RNA with G25U, C26G, U28C, C29U, G31U
DNA 1: CAATCTGAATTCCGGTCTCCC
DNA 2: TGGTGGCTACGACGGGATT
B19: GUGCUGU (DNA:RNA)
RNA: B1 RNA with C26U, U28C, C29U, C30G, G31U
DNA 1: CAATCTGAATTCCGGTCTCCC
DNA 2: TGGTGGCTACGACGGGATT
B20: GUGGCUG (DNA:RNA)
RNA: B1 RNA with C26U, U28G, C30U
DNA 1: CAATCTGAATTCCGGTCTCCC
DNA 2: TGGTGGCTACGACGGGATT
B21: CUGGCUG (DNA:RNA)
RNA: B1 RNA with G25C, C26U, U28G, C30U
DNA 1: CAATCTGAATTCCGGTCTCCC
DNA 2: TGGTGGCTACGACGGGATT
B22: UGGCUGU (DNA:RNA)
RNA: B9 RNA with U26G, A27G, G28C, A29U, A30G
DNA 1: CAATCTGAATTCCGGTCTCCC
DNA 2: TGGTGGCTACGACGGGATT
B23: CAUUUCG (DNA:RNA)
RNA: B1 RNA with G25C, C26A, G27U, C29U
DNA 1: CAATCTGAATTCCGGTCTCCC
DNA 2: TGGTGGCTACGACGGGATT
B24: UAUCCUA (DNA:RNA)
RNA: B1 RNA with G25U, C26A, G27U, U28C, C30U, G31A
DNA 1: CAATCTGAATTCCGGTCTCCC
DNA 2: TGGTGGCTACGACGGGATT
B25: GAGGAUC (DNA:RNA)
RNA: B1 RNA with C26A, U28G, C29A, C30U, G31C
DNA 1: CAATCTGAATTCCGGTCTCCC
DNA 2: TGGTGGCTACGACGGGATT
B26: GUAUACA (DNA:RNA)
RNA: B1 RNA with C26U, G27A, C29A, G31A
DNA 1: CAATCTGAATTCCGGTCTCCC
DNA 2: TGGTGGCTACGACGGGATT
B27: GUUGCGA (DNA:RNA)
RNA: B1 RNA with C26U, G27U, U28G, C30G, G31A
DNA 1: CAATCTGAATTCCGGTCTCCC
DNA 2: TGGTGGCTACGACGGGATT
B28: AUCUGUA (DNA:RNA)
RNA: B1 RNA with G25A, C26U, G27C, C29G, C30U, G31A
DNA 1: CAATCTGAATTCCGGTCTCCC
DNA 2: TGGTGGCTACGACGGGATT
B29: ACGGGUC (DNA:RNA)
RNA: B1 RNA with G25A, U28G, C29G, C30U, G31C
DNA 1: CAATCTGAATTCCGGTCTCCC
DNA 2: TGGTGGCTACGACGGGATT
B30: UGUGAUC (DNA:RNA)
RNA: B9 RNA with U26G, A27U, A30U, U31C
DNA 1: CAATCTGAATTCCGGTCTCCC
DNA 2: TGGTGGCTACGACGGGATT
B31: CCAGUCU (DNA:RNA)
RNA: B9 RNA with U25C, U26C, A29U, A30C
DNA 1: CAATCTGAATTCCGGTCTCCC
DNA 2: TGGTGGCTACGACGGGATT

The target of this test is T1, RBFOX1 RRM. Nature of the test: EMSA; HiTS-Eq, 1 nM pool, 10 min; buffer printed only for the single-RNA assays: 10 mM Tris pH 7.5, 150 mM NaCl, 3.4 mM EDTA, 0.001% NP-40, 30 C. Conditions: tags: His6 N-terminal (pET28a); label: 5' 32P. The method, boiled down: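 Purified RbFox RRM (wild type or mutant) was equilibrated for 10 min in 50 µL with 1 nM of a 5′-radiolabelled pool of RNA with 7 randomized nucleotides, its flanks annealed to DNA oligonucleotides, across increasing protein concentrations. Free RNA was separated by 8% native PAGE, excised, reverse-transcribed, PCR-barcoded and sequenced on an Illumina HiSeq 2500. Relative association constants came from read-count changes of each variant against the control reaction, normalised to the cognate motif.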
(In general: In EMSA bound probe runs differently from free probe, usually more slowly.)
B1: the binding signal was 0.0136 KA relative to UGCAUGU. Turning to B2, the binding signal is 0.0317 KA relative to UGCAUGU. Turning to B3, the binding signal is 0.00754 KA relative to UGCAUGU. As to B4, the binding signal was 0.0168 KA relative to UGCAUGU. As to B5, the binding signal is 0.0108 KA relative to UGCAUGU. Consider B6, for which the binding signal is 0.0166 KA relative to UGCAUGU. Take B7: the binding signal was 0.0121 KA relative to UGCAUGU. For the molecule B8, the binding signal was 0.00712 KA relative to UGCAUGU.

B9: the binding signal was 0.00773 KA relative to UGCAUGU. As to B10, the binding signal was 0.0043 KA relative to UGCAUGU.

With B11, the binding signal was 0.011 KA relative to UGCAUGU. Regarding B12, the binding signal was 0.0179 KA relative to UGCAUGU. As for B13, the figure is 0.0219 KA relative to UGCAUGU; as for B14, 0.0106 KA relative to UGCAUGU. Regarding B15, the binding signal is 0.0211 KA relative to UGCAUGU. As for B16, the figure is 0.0406 KA relative to UGCAUGU; as for B17, 0.0362 KA relative to UGCAUGU. Take B18: the binding signal is 0.0197 KA relative to UGCAUGU. The result for B19 reads 0.021 KA relative to UGCAUGU; that for B20, 0.0289 KA relative to UGCAUGU; that for B21, 0.0348 KA relative to UGCAUGU. For B22, the binding signal was 0.0395 KA relative to UGCAUGU. With B23, the binding signal was 0.00769 KA relative to UGCAUGU.

For B24, the binding signal is 0.00279 KA relative to UGCAUGU. For the molecule B25, the binding signal is 0.0149 KA relative to UGCAUGU. In the case of B26, the binding signal was 0.00201 KA relative to UGCAUGU.

With B27, the binding signal is 0.0206 KA relative to UGCAUGU. As to B28, the binding signal was 0.00557 KA relative to UGCAUGU. As for B29, the figure is 0.0159 KA relative to UGCAUGU. For the molecule B30, the binding signal is 0.0227 KA relative to UGCAUGU.

Consider B31, for which the binding signal was 0.00457 KA relative to UGCAUGU.

The record behind these values is publication PMC9911399, “Two distinct binding modes provide the RNA-binding protein RbFox with extraordinary sequence specificity”.
